Source: PubChem BioAssay (NCI)
This is part of a sample that, as a whole, favours compounds with a hit. Of some 79,000 tested, about 15% had one in any assay. Active and inactive are the calls of the source. Cut-off read from the data, not from the text of the source: active = growth inhibition above about 70%; inactive = the rest.

Test: NCI Yeast Anticancer Drug Screen. Data for the sgs1 strain (AID 173);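 note: 0% = growth of vehicle-only control cultures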
Conditions: S. cerevisiae sgs1 mutant, active compounds read high
Method: Growth inhibition of yeast strains with defined genetic alterations is measured as a screen for potential anti-cancer activity. Selected strains with alterations in DNA damage repair or cell cycle control were exposed to compounds and growth inhibition was measured relative to vehicle treated controls. The strain used in this assay is sgs1

Measured: growth inhibition

OB(O)c1ccccc1C#Cc1ccccc1
inactive: at 1.2 µM -1% | at 3.7 µM -1% | at 11.0 µM 8% | at 33.0 µM 19% | at 100.0 µM 31%

COc1ccc2cc(C(C)C(=O)N3CCOC3=O)ccc2c1 (stereo not given)
inactive: at 1.2 µM -2% | at 3.7 µM -12% | at 11.0 µM -2% | at 33.0 µM 3% | at 100.0 µM 27%

CC1(C)CC(=O)C(C=NC(=S)C(N)=S)=C(O)C1
inactive: at 1.2 µM -28% | at 3.7 µM -31% | at 11.0 µM -29% | at 33.0 µM -15% | at 100.0 µM 65%

CN(C)CCNc1ccc2ncn3c4ccc(O)cc4c(=O)c1c23
inactive: at 1.2 µM -21% | at 3.7 µM -17% | at 11.0 µM -3% | at 33.0 µM -16% | at 100.0 µM -23%

NNc1ccccc1-c1nc2ccccc2[nH]1
inactive: at 1.2 µM 0% | at 3.7 µM 1% | at 11.0 µM 0% | at 33.0 µM -1% | at 100.0 µM 47%

Clc1ccc(/C(=C\c2ccccc2)Cn2ccnc2)cc1
active: at 33.0 µM 90% | at 100.0 µM 83%
inactive: at 1.2 µM 44% | at 3.7 µM 54% | at 11.0 µM 69%

Clc1nc(Cl)nc(Nc2cccc3ccccc23)n1
inactive: at 1.2 µM 31% | at 3.7 µM 47%
active: at 11.0 µM 77% | at 33.0 µM 96% | at 100.0 µM 98%

O=[N+]([O-])[O][Sn]([O][Sn]([O][N+](=O)[O-])([c]1ccccc1)[c]1ccccc1)([c]1ccccc1)[c]1ccccc1
inactive: at 1.2 µM -6% | at 3.7 µM -12% | at 11.0 µM -24% | at 33.0 µM 51%
active: at 100.0 µM 98%
